From PubChem BioAssay AID1159580 (chemical genetic matrix, 2015)
Several values for one entry are separate records, joined by “and”; a condition that tells them apart may be missing. Equal entries are not always repeated. The campaign covered roughly 5,500 compounds. About 2,000 (36%) were called active. Roughly 18% stayed inconclusive and do not appear here. No stated cut-off is given here; in the data, active means normalized growth mostly below about 0.91 (no sharp cut-off); inconclusive means no clear call, values can overlap the other calls; inactive means mostly above about 0.92. Some of the results follow.

Test: chemical genetic growth profiling, strain panel (AID 1159580);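 further: tested at 20 µM; growth read once vehicle control cultures reached saturation at 30 °C; 1 = growth at the plate median or of vehicle wells; lower values mean less growth of the strain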
Details: S. cerevisiae deletion strains, growth OD

Measured: normalized growth

CC1CCC(NC(=O)N(CCCl)N=O)CC1 (stereo not drawn)
inactive: locus YBL061C, strain skt5, hits give low values 0.965 | locus YBR021W, strain FUR4, hits give low values 1.02 | locus YBR229C, strain ROT2, hits give low values 0.998 | locus YCL029C, strain bik1, hits give low values 1.01 | locus YDL005C, strain med2, hits give low values 0.952 | locus YDL035C, strain GPR1, hits give low values 0.946 | locus YDL040C, strain nat1, hits give low values 0.983 | locus YDL074C, strain BRE1, hits give low values 0.874 | locus YDL101C, strain DUN1, hits give low values 0.995 | locus YDL134C, strain PPH21, hits give low values 0.995 | locus YDL185W, strain tfp1, hits give low values 1.01 | locus YDL192W, strain arf1, hits give low values 1 | locus YDR069C, strain doa4, hits give low values 0.958 | locus YDR101C, strain arx1, hits give low values 0.99 | locus YDR150W, strain NUM1, hits give low values 0.998 | locus YDR162C, strain NBP2, hits give low values 0.968 | locus YDR195W, strain ref2 0.994 | locus YDR297W, strain sur2, hits give low values 0.951 | locus YDR318W, strain mcm21, hits give low values 0.979 | locus YDR335W, strain msn5, hits give low values 0.933 | locus YDR388W, hits give low values 1.01 | locus YEL061C, strain CIN8, hits give low values 0.992 | locus YER110C, hits give low values 1.01 | locus YER111C, strain swi4, hits give low values 0.961 | locus YER155C, strain BEM2, hits give low values 1 | locus YER167W, strain BCK2, hits give low values 0.938 | locus YGL078C, strain dbp3, hits give low values 0.957 | locus YGL086W, strain mad1, hits give low values 0.937 | locus YGL167C, strain pmr1, hits give low values 0.98 | locus YGL248W, strain PDE1, hits give low values 1 | locus YGR135W, strain pre9, hits give low values 0.935 | locus YGR252W, strain gcn5, hits give low values 0.993 | locus YHR030C, strain SLT2, hits give low values 0.991 and 0.89 | locus YHR079C, strain IRE1 (second series), hits give low values 1 | locus YHR079C, strain IRE1, hits give low values 0.866 | locus YHR094C, strain hxt1, hits give low values 1.01 | locus YHR129C, strain ARP1, hits give low values 0.974 | locus YHR200W, strain rpn10, hits give low values 0.982 | locus YIL066C, strain RNR3, hits give low values 0.949 | locus YIL073C, strain SPO22, hits give low values 1.02 | locus YIR030C, strain dcg1, hits give low values 0.995 | locus YJL095W, strain BCK1, hits give low values 0.928 and 0.908 | locus YJL134W, strain LCB3, hits give low values 0.997 | locus YJL154C, strain vps35, hits give low values 0.975 | locus YJL168C, strain set2, hits give low values 1.01 | locus YJL187C, strain SWE1 (second series), hits give low values 1 | locus YJR066W, strain TOR1, hits give low values 0.894 | locus YKL009W, strain mrt4, hits give low values 0.921 | locus YKL068W, hits give low values 0.983 | locus YKL160W, strain elf1, hits give low values 0.914 | locus YKL190W, strain CNB1, hits give low values 0.996 | locus YLL001W, strain dnm1, hits give low values 0.929 | locus YLR039C, strain RIC1, hits give low values 0.771 | locus YLR058C, strain SHM2, hits give low values 0.995 | locus YLR102C, strain apc9, hits give low values 1.01 | locus YLR113W, strain HOG1, hits give low values 0.902 | locus YLR262C, strain YPT6, hits give low values 0.656 | locus YLR268W, strain sec22, hits give low values 0.894 | locus YLR330W, strain CHS5, hits give low values 0.977 | locus YLR342W, strain FKS1 (second series), hits give low values 0.991 | locus YLR370C, strain arc18, hits give low values 0.913 | locus YLR371W, strain rom2, hits give low values 0.941 | locus YLR384C, strain iki3, hits give low values 0.956 | locus YML016C, strain PPZ1, hits give low values 1 | locus YML032C, strain rad52, hits give low values 1.01 | locus YML124C, strain tub3, hits give low values 1 | locus YMR078C, strain ctf18, hits give low values 1 | locus YMR223W, strain ubp8, hits give low values 0.974 | locus YMR231W, strain pep5, hits give low values 0.981 | locus YMR307W, strain GAS1, hits give low values 0.721 | locus YNL067W, strain RPL9B, hits give low values 0.926 | locus YNL153C, strain GIM3, hits give low values 0.882 | locus YNL183C, strain NPR1, hits give low values 0.9 | locus YNL233W, strain BNI4, hits give low values 0.917 | locus YNL250W, strain rad50, hits give low values 0.94 | locus YNL271C, strain bni1, hits give low values 0.93 | locus YNL298W, strain CLA4, hits give low values 0.957 | locus YNL322C, strain KRE1, hits give low values 0.985 | locus YNR049C, strain mso1, hits give low values 0.939 | locus YNR052C, strain pop2, hits give low values 1.02 | locus YOL012C, strain htz1 0.346 | locus YOL147C, strain pex11, hits give low values 1 | locus YOR061W, strain CKA2, hits give low values 1 | locus YOR069W, strain VPS5, hits give low values 0.998 | locus YOR080W, strain dia2, hits give low values 0.988 | locus YOR136W, strain idh2, hits give low values 0.992 | locus YOR144C, strain elg1, hits give low values 0.998 | locus YOR231W, strain MKK1, hits give low values 0.89 | locus YOR316C, strain cot1, hits give low values 1 | locus YPL256C, strain CLN2, hits give low values 0.855 | locus YPR119W, strain clb2, hits give low values 1 | locus YPR141C, strain kar3, hits give low values 0.979 | locus YPR163C, strain tif3, hits give low values 0.964 | locus YPR167C, strain met16, hits give low values 0.999
active: locus YAL021C, strain ccr4, hits give low values 0.899 | locus YAL026C, strain drs2, hits give low values 0.24 | locus YAL030W, strain snc1, hits give low values 0.796 | locus YBR009C, strain hhf1, hits give low values 0.244 | locus YBR023C, strain chs3, hits give low values 0.876 | locus YBR171W, strain sec66, hits give low values 0.68 | locus YBR231C, strain swc5, hits give low values 0.755 | locus YBR279W, strain paf1, hits give low values 0.863 | locus YCL011C, strain gbp2, hits give low values 0.095 | locus YCL016C, strain dcc1, hits give low values 0.703 | locus YCL061C, strain MRC1, hits give low values 0.335 | locus YCL069W, strain vba3, hits give low values 0.834 | locus YCR088W, strain abp1, hits give low values 0.182 | locus YDR001C, strain nth1, hits give low values 0.678 | locus YDR137W, strain rgp1, hits give low values 0.718 | locus YDR159W, strain sac3, hits give low values 0.852 | locus YDR334W, strain swr1, hits give low values 0.187 | locus YDR392W, strain spt3, hits give low values 0.126 | locus YDR502C, strain sam2, hits give low values 0.859 | locus YEL003W, strain gim4, hits give low values 0.0715 | locus YEL037C, strain rad23, hits give low values 0.865 | locus YEL061C, strain CIN8 (second series), hits give low values 0.339 | locus YER015W, strain faa2, hits give low values 0.593 | locus YER016W, strain bim1, hits give low values 0.895 | locus YER155C, strain BEM2 (second series), hits give low values 0.112 | locus YFR010W, strain ubp6, hits give low values 0.85 | locus YGL173C, strain kem1, hits give low values 0.895 | locus YGL227W, strain vid30, hits give low values 0.07 | locus YGL240W, strain doc1, hits give low values 0.8 | locus YGL253W, strain hxk2, hits give low values 0.771 | locus YHR013C, strain ard1, hits give low values 0.578 | locus YHR027C, strain rpn1, hits give low values 0.695 | locus YHR142W, strain chs7, hits give low values 0.476 | locus YIL125W, strain kgd1, hits give low values 0.929 | locus YJL092W, strain hpr5, hits give low values 0.644 | locus YJL095W, strain BCK1 (second series), hits give low values 0.887 | locus YJL115W, strain asf1, hits give low values 0.622 | locus YJL129C, strain trk1, hits give low values 0.196 | locus YJL164C, strain tpk1, hits give low values 0.545 | locus YJL166W, strain qcr8, hits give low values 0.427 | locus YJR043C, strain POL32, hits give low values 0.662 | locus YKL085W, strain MDH1 (second series), hits give low values 0.912 | locus YKL085W, strain MDH1, hits give low values 0.912 | locus YKR001C, strain vps1, hits give low values 0.841 | locus YKR026C, strain gcn3, hits give low values 0.225 | locus YKR091W, strain srl3, hits give low values 0.81 | locus YLL026W, hits give low values 0.289 | locus YLL041C, strain sdh2, hits give low values 0.657 | locus YLR027C, strain aat2, hits give low values 0.344 | locus YLR221C, strain rsa3, hits give low values 0.0809 | locus YLR258W, strain gsy2, hits give low values 0.728 | locus YLR262C, strain YPT6 (second series), hits give low values 0.635 | locus YLR320W, strain mms22, hits give low values 0.232 | locus YLR342W, strain FKS1, hits give low values 0.819 | locus YLR357W, strain rsc2, hits give low values 0.549 | locus YLR418C, strain cdc73, hits give low values 0.554 | locus YML120C, strain ndi1, hits give low values 0.128 | locus YMR058W, strain fet3, hits give low values 0.216 | locus YMR125W, strain sto1, hits give low values 0.0911 | locus YMR129W, hits give low values 0.0909 | locus YMR205C, strain PFK2, hits give low values 0.728 | locus YNL071W, strain lat1, hits give low values 0.0878 | locus YNL209W, strain ssb2, hits give low values 0.798 | locus YNL248C, strain rpa49, hits give low values 0.0991 | locus YNL307C, strain MCK1, hits give low values 0.89 | locus YNL322C, strain KRE1 (second series), hits give low values 0.121 | locus YOR001W, strain rrp6, hits give low values 0.084 | locus YOR070C, strain gyp1, hits give low values 0.658 | locus YOR083W, strain WHI5, hits give low values 0.598 | locus YOR106W, strain vam3, hits give low values 0.598 | locus YOR184W, strain ser1, hits give low values 0.161 | locus YOR265W, strain rbl2, hits give low values 0.894 | locus YOR270C, strain vph1, hits give low values 0.503 | locus YOR290C, strain snf2, hits give low values 0.853 | locus YPL051W, strain arl3, hits give low values 0.816 | locus YPL078C, strain atp4, hits give low values 0.878 | locus YPL106C, strain sse1, hits give low values 0.823 | locus YPL240C, strain hsp82, hits give low values 0.795 | strain wtn01, hits give low values 0.858
